Drawing on the GenesisPotency data set, this text covers outcome for 107 compounds.

SMILES strings stand for the structures. Out of some 290,000 compounds screened, about 3,000 (1%) were called active. Cut-off read from the data, not from the text of the source: active = inhibition mostly above about 36% (no sharp cut-off); inactive = mostly below about 34%. The entries come from a sample that favours actives as a whole.

This test concerns the target T1, Nucleotide-binding oligomerization domain-containing protein 1, Homo sapiens (UniProt Q9Y239).
T1 sequence (whole entry): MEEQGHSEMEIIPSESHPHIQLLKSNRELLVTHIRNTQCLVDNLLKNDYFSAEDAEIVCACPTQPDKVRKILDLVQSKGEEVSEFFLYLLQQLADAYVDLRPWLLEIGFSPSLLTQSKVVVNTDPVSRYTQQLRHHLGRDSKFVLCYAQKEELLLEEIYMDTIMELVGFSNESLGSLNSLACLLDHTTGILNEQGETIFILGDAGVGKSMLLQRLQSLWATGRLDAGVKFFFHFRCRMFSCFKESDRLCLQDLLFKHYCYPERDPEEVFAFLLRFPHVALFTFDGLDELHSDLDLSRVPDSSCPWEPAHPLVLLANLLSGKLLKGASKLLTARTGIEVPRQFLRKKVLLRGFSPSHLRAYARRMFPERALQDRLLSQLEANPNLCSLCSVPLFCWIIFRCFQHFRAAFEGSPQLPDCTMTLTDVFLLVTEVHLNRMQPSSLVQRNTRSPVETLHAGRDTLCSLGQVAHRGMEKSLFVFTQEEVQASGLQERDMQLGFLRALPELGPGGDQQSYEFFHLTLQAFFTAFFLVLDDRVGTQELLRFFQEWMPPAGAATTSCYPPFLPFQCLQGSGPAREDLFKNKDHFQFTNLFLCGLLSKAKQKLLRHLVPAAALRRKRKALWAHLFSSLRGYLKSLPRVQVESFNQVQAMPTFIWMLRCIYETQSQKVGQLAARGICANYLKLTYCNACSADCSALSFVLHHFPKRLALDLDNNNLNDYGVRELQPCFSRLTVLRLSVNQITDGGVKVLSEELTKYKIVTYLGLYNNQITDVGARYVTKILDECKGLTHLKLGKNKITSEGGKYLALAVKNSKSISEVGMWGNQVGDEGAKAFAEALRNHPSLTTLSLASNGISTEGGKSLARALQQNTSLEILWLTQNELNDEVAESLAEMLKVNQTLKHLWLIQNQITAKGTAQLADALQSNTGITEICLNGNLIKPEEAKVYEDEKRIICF
The experiment in a line: NOD1 signaling inhibitors, primary screen, cell-based, luminescence, uHTS (AID 1578).
Consider `O=C(Nc1nnc(-c2ccccc2Cl)o1)c1ccc(S(=O)(=O)N2CCCCCC2)cc1`, for which the compound was called active. The result for `COc1ccc(NC(=O)/C(Cl)=C(/Cl)S(=O)Cc2ccc(Cl)cc2)cn1` (configuration not stated) reads “active”; that for `S=c1[nH]nc(C2CCCCC2)n1/N=C/c1ccncc1`, “active”.

As for `CN(Cc1ccccc1)S(=O)(=O)c1nnc(NC(=O)c2ccc(F)cc2)s1`, the call was active.

`Cc1ccccc1-c1nc(CSc2nc3c(c(=O)[nH]2)CCC3)c(C)o1`: the compound was classed as active. The result for `COCCn1c(=S)[nH]c2cc(C(=O)N3CCCC(C)C3)ccc2c1=O` (configuration not stated) reads “active”; that for `COc1ccc(N=C2NC(=O)/C(=C/c3ccc(O)c(OC)c3)S2)cc1`, “active”; that for `Cc1cccc(/C=N/NC(=O)c2cccc([N+](=O)[O-])c2)n1`, “active”. Consider `Cc1cccc2cc(/C=N/NC(=O)c3ccccc3O)c(Cl)nc12`, for which the compound was called active. Consider `O=C(Nc1ccc(F)cc1)c1ccc(CN2CCc3ccccc3C2)cc1`, for which the compound was called active. The result for `c1ccc(N2CCN(c3ncnc4sc5c(c34)CCC5)CC2)cc1` reads “active”; that for `CC(/C=C/c1ccccc1)=N/NC(=O)c1cc([N+](=O)[O-])cc([N+](=O)[O-])c1`, “active”; that for `O=C(Nc1ccc(S(=O)(=O)N2CCOCC2)cc1)c1ccc(CN2CCc3ccccc3C2)cc1`, “active”. The result for `NS(=O)(=O)c1ccc(Sc2nc3ccccc3s2)c([N+](=O)[O-])c1` reads “active”; that for `C/C(=N\Nc1nc2ccccc2[nH]1)c1ccccn1`, “active”; that for `O=C(NCc1cccnc1)/C(=C/c1ccc(-c2cccc(Cl)c2)o1)S(=O)(=O)c1ccccc1`, “active”. For `O=C(OCn1ncc(Br)c(Br)c1=O)c1ccc(F)cc1`, the outcome was active. `CCOC(=O)c1sc(NC(=O)c2cc(-c3ccccc3)nc3ccccc23)c(C#N)c1C`: the call was active. With `Cc1ccc(-n2ncc3c2CCCC3NC(=O)c2ocnc2C)cc1C` (configuration not stated), the result was active.

For `CC1(C)CC(N2CCN(C(c3ccccc3)c3ccccc3)CC2)=CC(=[N+]2CCCCC2)C1.[I-]`, the compound was classed as active. With `CCc1c(C)sc2nc(C(C)C)nc(SCC(=O)N3CCc4ccccc4C3)c12` the entry was “active”. Turning to `O=C(O)c1c(NC(=O)c2cccc3ccccc23)sc2c1CCC2`, the call was active. With `O=c1cc(C(F)(F)F)[nH]c2ccc(OC(F)(F)F)cc12`, the compound was classed as active. `CCCCCCCC[n+]1cccc2c3ccccc3ccc21.[I-]`: the call was active. With `O=C(Nc1nnc(-c2ccc3c(c2)CCCC3)o1)c1ccccc1Cl` the entry was “active”; with `COc1ccc(C(=O)Nc2ccc(-c3ccc(C)o3)cc2)cc1S(=O)(=O)N1CCOCC1`, “active”; with `CCOC(=O)c1c(NC(=S)NCCc2ccccc2)sc2c1CC(C(C)C)OC2` (configuration not stated), “active”.

For the compound `COc1ccc(-c2nn(-c3ccccc3)cc2/C=N/NC(=O)c2ccc(Br)o2)cc1`, the call was active. The result for `Cc1cccc(CS(=O)(=O)c2ncc(Cl)c(C(=O)Nc3c(C)cccc3C)n2)c1` reads “active”; that for `CCOc1ccc(-c2nnc(NC(=O)c3ccc(OCC(C)C)c(OC)c3)o2)cc1`, “active”; that for `O=C(CSc1n[nH]c(-c2ccccn2)n1)Nc1cccc(Cl)c1`, “active”. The result for `COc1ccc(NC(=O)/C(Cl)=C(/Cl)S(=O)Cc2ccccc2)cn1` (configuration not stated) reads “active”; that for `C=CS(=O)(=O)c1ccc(Oc2ccc(S(=O)(=O)C=C)cc2)cc1`, “active”; that for `CC(C)(C)c1ccc(-n2ncc3c2CCCC3NC(=O)C2(C(N)=O)CC2)cc1` (configuration not stated), “active”. With `O=C(NC(=S)N(CCCCO)C1CCCCC1)c1sc2ccccc2c1Cl` the entry was “active”; with `O=c1[nH]c(=O)n(Cc2ccco2)c2c1C(C(F)(F)F)(C(F)(F)F)N=C(c1ccc(F)cc1)N2`, “active”; with `COc1ccc(C(C(=O)NC2CCCCC2)N(C(=O)CCl)c2cccc(Cl)c2)cc1` (configuration not stated), “active”. Consider `O=C(Nc1nc(-c2ccccn2)cs1)c1cc(Cl)ccc1[N+](=O)[O-]`, for which the result was active. With `Cc1ccc(-c2csc(NC3OC(=O)c4ccccc43)n2)cc1` (configuration not stated) the entry was “active”. With `CC1=C(CO)C(=O)OC([C@@H](C)C2CC[C@H]3C4C[C@H]5O[C@]56[C@@H](O)C=CC(=O)[C@]6(C)C4CC[C@]23C)C1` (some centres not stated) the entry was “active”. Consider `COc1cc(OC)cc(C(=O)Nc2nc(-c3ccccc3)c(-c3ccccc3)o2)c1`, for which the compound was called active. The result for `CCC1CCCCN1S(=O)(=O)c1ccc(C(=O)Nc2nnc(-c3ccccc3Cl)o2)cc1` (configuration not stated) reads “active”. With `Cc1ccc(S(=O)(=O)N2CCN(c3ncnc4sccc34)CC2)cc1` the entry was “active”.

Consider `Nc1nccc(-c2ccc(-n3cnc4ccccc43)cc2)n1`, for which the compound was classed as active. Take `C/C(=N\NC(=O)C(C)Oc1ccc([N+](=O)[O-])cc1)c1ccccn1` (configuration not stated): the compound was classed as active. Take `O=C(/C=C/c1ccc2c(c1)OCO2)Nc1nc(-c2ccccc2)cs1`: the result was active. The result for `CC(C)(C)C(=O)Nc1ccc(NC(=O)c2ccco2)nc1` reads “active”. The result for `COc1ccc(-c2cc(C(F)(F)F)nc(S(C)(=O)=O)n2)cc1` reads “active”; that for `O=C(Nc1nnc(-c2cccs2)o1)c1cccc(C(F)(F)F)c1`, “active”; that for `O=C(Nc1nnc(SCc2ccc(F)cc2)s1)c1ccccn1`, “active”. With `Cc1ccc(NC(=S)N/N=C/c2ccc([N+](=O)[O-])s2)cc1` the entry was “active”; with `Cc1ccc(C(=O)NC(=C(Cl)Cl)S(=O)(=O)c2ccccc2)cc1`, “active”.

With `Cn1c(=O)[nH]c(=O)c2c1nc([N+](=O)[O-])n2Cc1ccccc1`, the compound was classed as active. The result for `Cn1c(Sc2ccc(Br)cc2)c(C=O)c2ccccc21` reads “active”. With `COc1ccc(/C=C2\Sc3ccc(C(=O)N4CCN(Cc5ccccc5)CC4)cc3N(C)C2=O)cc1OC`, the compound was classed as active. With `CCc1ccc(N(CC)c2ncnc3nc[nH]c23)cc1`, the compound was classed as active.

As to `CCCCNC(=O)c1sc(=S)n2c1[nH]c(=O)c1ccccc12`, the compound was called active. With `NC(=O)c1sc2nc3c(c(-c4cccs4)c2c1N)CCCCC3` the entry was “active”; with `Cc1ccc(-c2nn(-c3ccccc3)cc2/C=N/NC(=O)c2ccc(Br)o2)cc1`, “active”; with `CC(NC(=O)OC(C)(C)C)C(=O)Oc1cc2oc(=O)cc(-c3ccccc3)c2cc1Cl` (configuration not stated), “active”. The result for `O=[N+]([O-])c1ccc(Oc2ccc(F)cc2Br)c2ccncc12` reads “active”; that for `c1ccc(CN2CCN(c3ncnc4c3[nH]c3ccccc34)CC2)cc1`, “active”. The result for `CC(C)c1noc2ncc(C(=O)c3cc(Cl)cc(Cl)c3O)cc12` reads “active”; that for `O=C1N/C(=N\N=C\c2ccccn2)SC1Cc1cccc(SC(F)F)c1` (configuration not stated), “active”. As to `CCN(CC)S(=O)(=O)c1ccc(Oc2ccc(S(=O)(=O)N(CC)CC)cc2)cc1`, the compound was classed as active. Consider `COc1cccc(C(=O)Oc2c(Br)cc(Br)cc2/C=N/NC(=O)c2cc(C)[nH]n2)c1`, for which the compound was classed as active. For `COc1ccc(-[n+]2c(C)cc(/C=C3\Sc4ccccc4N3C)cc2C)cc1.[I-]`, the result was active.

Turning to `Cc1ccc(C(=O)NC(C#N)=C(Cl)Cl)cc1`, the outcome was active.

With `Cc1ccc(NC(=O)O/N=C/c2c(C)nn(C(C)(C)C)c2C)cc1Cl`, the call was active.

In the case of `O=C(NC1CCCC1)c1sc(=S)n2c1[nH]c(=O)c1ccccc12`, the compound was classed as active. With `c1csc(C2=Nn3c(nnc3-c3ccncc3)SC2)c1` the entry was “active”.

`O=C(/C=C/c1ccco1)Oc1cc(Br)cc(/C=N/NC(=O)c2ccccc2O)c1`: the compound was called active. On to `COc1ccc2cc(C(N)=O)c(=Nc3ccc(C)cc3)oc2c1`, for which the compound was called active. Regarding `COc1cccc(CN(C)C(=O)c2cc(COc3ccc4ncccc4c3)on2)c1`, the outcome was active.

With `Br.CCCCCCCCCn1c2c(c(=N)c3c1CCC3)CCCC2`, the compound was called active.

On to `COc1ccc(-c2csc3ncnc(NCCO)c23)cc1`, for which the compound was called active. Take `CCc1ccc(NC(=O)c2cnc(N3CCN(c4ccccn4)CC3)c3ccccc23)cc1`: the call was active. Turning to `Cc1c(C)c2ccc(OCC(=O)Nc3ccccn3)c(C)c2oc1=O`, the outcome was active. With `COc1ccc(OC)c(NC(=O)CSc2ncnc3c2cnn3-c2ccccc2Cl)c1`, the result was active. Consider `O=C(Nc1nc(-c2cccs2)cs1)c1ccc(S(=O)(=O)N2CCCC2)cc1`, for which the call was active.

Turning to `O=C(N/N=C(\c1ccccc1)c1cccnc1)c1cccc(F)c1`, the outcome was active. The result for `CCN(CC)S(=O)(=O)c1ccc2[nH]cc(C(=O)NCCC3=CCCCC3)c(=O)c2c1` reads “active”; that for `Cc1ccc(Cl)cc1N1CCN(C(=O)CSc2nnc3n2C(C)(C)Cc2ccccc2-3)CC1`, “active”. With `Cc1ccc(Sc2c(C=O)c3ccccc3n2C)cc1` the entry was “active”. With `COc1ccccc1NS(=O)(=O)c1cccc(-n2c(O)c(C=Nc3ccccc3C(=O)O)c3ccccc3c2=O)c1` the entry was “active”; with `CCOC(=O)c1sc(NC(=O)c2cc(-c3ccccc3C)nc3ccccc23)c(C#N)c1C`, “active”; with `CCCc1nnc(NC(=O)c2nc(S(=O)(=O)Cc3ccc(C)cc3)ncc2Cl)s1`, “active”. `COCCn1c(C)cc(C(=O)COc2ccc(C)nc2[N+](=O)[O-])c1C`: the compound was called active. `COc1cc(F)ccc1CN1CCC(C(=O)Nc2ccc(Oc3ccccc3)nc2)CC1`: the outcome was active.

For `Cc1nc(SCC(=O)Nc2nc3ccccc3s2)c(C#N)c(C)c1C`, the compound was classed as active. With `O=C(Nc1nc2ccccc2n1CCOc1ccc(Cl)cc1)c1ccco1` the entry was “active”; with `CNC(=O)c1nnsc1S(=O)(=O)c1ccc(Cl)cc1`, “active”; with `O=c1cc(CSc2ccc(Cl)cc2)nc(-c2ccccn2)[nH]1`, “active”. Turning to `Cc1ccc(-c2csc(NC(=O)C3=NN(c4ccccc4)C(=O)CC3)n2)cc1`, the call was active.

As for `CCn1nc(C)cc1C(=O)NC1CCCc2c1cnn2-c1ccc(C)c(C)c1` (configuration not stated), the compound was called active.

Take `Cc1ccc(N(Cc2cc(=O)[nH]c3ccccc23)C(=O)CCl)c(C)c1`: the outcome was active. With `CCOc1ccc(Nc2ncnc3ccc([N+](=O)[O-])cc23)cc1` the entry was “active”. Turning to `C(=N\Nc1nc(-c2ccccn2)nc2ccccc12)/c1ccccc1`, the result was active. The result for `Cc1sc2nc(SCc3ccc(C(=O)O)cc3)n(Cc3ccco3)c(=O)c2c1C` reads “active”; that for `Cc1nc(N2CCC(C(N)=O)CC2)c2c(-c3cccs3)csc2n1`, “active”; that for `COc1ccc(-c2cnc(N)nc2-c2ccc(OC)cc2O)cc1`, “active”. As to `CCOC(=O)c1c(N2C(=O)Nc3cc(Cl)c(Cl)cc3N2O)sc2c1CCCCC2`, the compound was classed as active. The result for `Cc1cc(C(=O)CSc2nc3ccccc3c(=O)n2C)c(C)n1Cc1ccc2c(c1)OCO2` reads “active”; that for `O=C(CCl)N1c2ccccc2OCC1c1ccccc1` (configuration not stated), “active”; that for `CCOC(=O)c1ccc(NC(=O)c2ccc(C)c(S(=O)(=O)N3CCOCC3)c2)cc1`, “active”. Consider `Cc1cc(Nc2nc3ccccc3nc2Cl)n(-c2ccc([N+](=O)[O-])cc2)n1`, for which the compound was called active. The result for `O=C(NCc1cccnc1)/C(=C\c1ccc(-c2ccc(Cl)c(Cl)c2)o1)S(=O)(=O)c1ccccc1` reads “active”.
